Our source for the Potency values is PubChem BioAssay (NCATS).

Structures are written as SMILES. Records with an inconclusive call do not appear. Active and inactive are the calls of the source. Calls follow the shape of the dose curve; as a rule, active = well fitted curve in the direction sought with a large enough effect; inconclusive = small, poorly fitted or top-dose-only effect, or another doubt; inactive = no such curve, though single readings can be large; an effect the other way counts as inactive or inconclusive.

Test [1] in a line: qHTS of pediatric cancer cell lines to identify multiple opportunities for drug repurposing: Confirmatory screen for Rh41 cells (AID 1347123).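 Also: potency is read from the fitted curve at half-maximal effect; 48 h compound exposure; nearly all actives have a fitted effect of over 60% in size.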 The procedure, abridged: (§1)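 Cells (500-1,000/well) rested 5 h, then received compounds for 48 h; metabolically active cells were measured by CellTiter-Glo luminescence. Final concentrations spanned up to 46 µM (MIPE, 11-point) or 0.59 nM-46 µM (NPC, 8-point) in primary screens, 11-point in follow-ups.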
Background: qHTS replaces the single test concentration by a dilution series.

The nature of test [2]: qHTS of pediatric cancer cell lines to identify multiple opportunities for drug repurposing: Confirmatory screen for Rh18 cells (AID 1347125). Also: nearly all actives have a fitted effect of over 55% in size. Also: potency is read from the fitted curve at half-maximal effect. The procedure, abridged: as §1
Test [3] is described as follows: qHTS of pediatric cancer cell lines to identify multiple opportunities for drug repurposing: Confirmatory screen for Rh30 cells (AID 1347126). Also: nearly all actives have a fitted effect of over 55% in size. Also: potency is read from the fitted curve at half-maximal effect. The procedure, abridged:
as §1

Test [4] is described as follows: qHTS of pediatric cancer cell lines to identify multiple opportunities for drug repurposing: Confirmatory screen for Saos-2 cells (AID 1347127). Also: nearly all actives have a fitted effect of over 60% in size. Also: potency is read from the fitted curve at half-maximal effect. The procedure, abridged: as §1
Test [5] relates to Zika virus NS2B-NS3 protease. Put plainly: Primary screen GU AMC qHTS for Zika virus inhibitors (AID 1347154). Also: nearly all actives have a fitted effect of over 70% in size. Also: potency is read from the fitted curve at half-maximal effect. The procedure, abridged: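 Fluorogenic AMC-substrate cleavage by noncovalent NS2B-NS3 protease complex (25 nM, pH 8.0 Tris buffer with Tween 20) followed for 15 minutes at room temperature (~20% conversion). Percent inhibition from ex340/em450 signal change, fitted by 4-parameter Hill equation.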

Test [6] is described as follows: qHTS of pediatric cancer cell lines to identify multiple opportunities for drug repurposing: Confirmatory screen for RD cells (AID 1347124).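 Also: cells exposed to compound for 48 h before viability readout; nearly all actives have a fitted effect of over 65% in size.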 Also: potency is read from the fitted curve at half-maximal effect. The procedure, abridged: as §1
Test [7] can be described thus: qHTS of pediatric cancer cell lines to identify multiple opportunities for drug repurposing: Confirmatory screen for OHS-50 cells (AID 1347128).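 Also: compound exposure lasted 48 h at 37 degrees C; nearly all actives have a fitted effect of over 55% in size.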 Also: potency is read from the fitted curve at half-maximal effect. The procedure, abridged: as §1
A short description of test [8]: qHTS of pediatric cancer cell lines to identify multiple opportunities for drug repurposing: Confirmatory screen for SK-N-SH cells (AID 1347129).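 Also: cells exposed to compound for 48 h before viability read; nearly all actives have a fitted effect of over 60% in size.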 Also: potency is read from the fitted curve at half-maximal effect. The procedure, abridged:
as §1

Test [9] deals with Zika virus NS2B-NS3 protease (unlinked complex). Kind of test: Primary screen GU Rhodamine qHTS for Zika virus inhibitors: Unlinked NS2B-NS3 protease assay (AID 1347159). Also: nearly all actives have a fitted effect of over 60% in size. Also: potency is read from the fitted curve at half-maximal effect. The procedure, abridged:
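Noncovalent NS2B hydrophilic domain/NS3 protease complex (25 nM final) in 10 mM Tris-HCl pH 8.0, 0.01% Tween 20, preincubated 15 min with compounds (up to 114 microM), then 1.5 microM Rhodamine110 substrate. Fluorescence change over 15 min fitted to 4-parameter Hill.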

The test system of test [10] is Zika virus NS2B-NS3 protease (linked construct). Put plainly: Primary screen NINDS Rhodamine qHTS for Zika virus inhibitors (AID 1347160). Also: nearly all actives have a fitted effect of over 55% in size. The procedure, abridged:
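Purified NS2B-NS3 protease with the NS2B hydrophilic domain joined by a flexible linker (25 nM) in 10 mM Tris-HCl pH 8.0, 0.01% Tween 20, preincubated 15 min at RT with compound; Rhodamine110 peptide substrate 1.5 µM; fluorescence change over 15 min; 4-parameter Hill fit.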

The target in another test is Furin (Homo sapiens) (UniProt P09958). Kind of test: Furin counterscreen qHTS for Zika virus inhibitors (AID 1347149). Also: potency is read from the fitted curve at half-maximal effect; nearly all actives have a fitted effect of over 70% in size. The procedure, abridged: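 Fluorogenic cleavage of BOC-RVRR-AMC (2 microM final, Km ~15 µM) was monitored (ex 340, em 450 nm) at 37C after 15 min RT preincubation of 5 nM furin with compounds in HEPES pH 7.0 buffer with CaCl2 and Triton X-100. Percent inhibition was fitted to a 4-parameter Hill curve.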
For orientation: The purpose of a counterscreen is to sort out artefacts and off-target activity.

The test system of test [11] is Zika virus NS2B-NS3 protease (linked construct). Put plainly: Confirmatory screen NINDS AMC qHTS for Zika virus inhibitors (AID 1347152). Also: potency is read from the fitted curve at half-maximal effect; nearly all actives have a fitted effect of over 70% in size. The procedure, abridged:
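In this dose-response qHTS, AMC release from 10 microM Bz-Nle-KRR-AMC by 1 nM linked protease is measured over 15 minutes (about 20% conversion) at pH 8.0. Percent inhibition is fitted to a 4-parameter Hill curve.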

Test [12] is described as follows: Confirmatory screen NINDS Rhodamine qHTS for Zika virus inhibitors (AID 1347161). The procedure, abridged: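 qHTS dose-response: 25 nM linked protease, pH 8.0 Tris/Tween buffer, cpd titration, 15 min RT preinc, 1.5 microM Rhod110 peptide, 15 min reaction (~15% conversion), Ex480/Em540; 4-parameter Hill fit.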

Chain of Furin (Homo sapiens) (P09958 whole entry, looked up): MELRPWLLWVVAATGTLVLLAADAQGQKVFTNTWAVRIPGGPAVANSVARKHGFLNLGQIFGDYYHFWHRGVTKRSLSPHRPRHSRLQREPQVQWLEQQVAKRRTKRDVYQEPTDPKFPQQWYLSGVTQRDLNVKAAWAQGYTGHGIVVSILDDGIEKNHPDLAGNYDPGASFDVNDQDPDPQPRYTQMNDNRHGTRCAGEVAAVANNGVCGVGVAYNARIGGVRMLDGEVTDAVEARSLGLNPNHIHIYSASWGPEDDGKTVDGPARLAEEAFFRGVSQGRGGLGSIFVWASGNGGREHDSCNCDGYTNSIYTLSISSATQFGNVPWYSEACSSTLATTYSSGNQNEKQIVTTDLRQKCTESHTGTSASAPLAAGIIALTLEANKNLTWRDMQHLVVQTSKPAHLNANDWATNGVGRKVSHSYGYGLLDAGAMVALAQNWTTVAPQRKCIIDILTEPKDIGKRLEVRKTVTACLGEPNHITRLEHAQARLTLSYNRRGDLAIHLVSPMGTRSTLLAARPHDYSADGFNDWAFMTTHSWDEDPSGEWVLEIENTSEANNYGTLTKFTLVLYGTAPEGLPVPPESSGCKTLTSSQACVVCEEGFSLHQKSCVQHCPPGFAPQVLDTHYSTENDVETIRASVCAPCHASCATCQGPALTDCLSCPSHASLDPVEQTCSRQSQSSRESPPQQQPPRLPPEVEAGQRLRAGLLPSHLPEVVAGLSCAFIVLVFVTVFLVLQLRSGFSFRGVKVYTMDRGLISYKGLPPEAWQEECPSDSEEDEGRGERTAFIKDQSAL

With `CC(=O)O[C@@]12CO[C@H]1C[C@H](O)[C@@]1(C)C(=O)[C@H](O)C3=C(C)[C@@H](OC(=O)C(O)[C@@H](NC(=O)OC(C)(C)C)c4ccccc4)C[C@@](O)([C@@H](OC(=O)c4ccccc4)[C@@H]21)C3(C)C` (some centres not stated), the figures for the Potency in [1] and in test [4] were 0.0104 µM (active) and 0.0131 µM (active), respectively. In addition, the Potency entry in [2], in test [3] and in test [5] was “inactive” in each case.

On to `CCOc1cc2ncc(C#N)c(Nc3ccc(OCc4ccccn4)c(Cl)c3)c2cc1NC(=O)C=CCN(C)C`, for which the Potency is 2.93 µM (active) in [1], 2.33 µM (active) in test [6] and 5.85 µM (active) in test [3]. Also, in test [5], the Potency entry is “inactive”.

For the compound `COc1cccc2c1C(=O)c1c(O)c3c(c(O)c1C2=O)C[C@@](O)(C(C)=O)C[C@H]3O[C@H]1C[C@H](N)[C@H](O)[C@H](C)O1`, the results for the Potency in test [1], in test [6] and in test [2] were 0.585 µM (active), 2.61 µM (active) and 2.61 µM (active), respectively. Moreover, in test [5], the Potency entry is “inactive”.

On to `COc1cccc2c1C(=O)c1c(O)c3c(c(O)c1C2=O)C[C@@](O)(C(=O)CO)C[C@@H]3O[C@H]1C[C@H](N)[C@H](OC2CCCCO2)[C@H](C)O1` (some centres not stated), for which the Potency in test [1] is 2.93 µM (active); in test [2], 18.5 µM (active); in test [7], 14.7 µM (active). The Potency entry in test [3] and in [5] was “inactive” throughout.

As for `Cc1cnc(Nc2ccc(CN3CCOCC3)cc2)nc1Nc1cccc(S(=O)(=O)NC(C)(C)C)c1`, the Potency in [1] is 5.22 µM (active); in test [2] it was 9.27 µM (active); in [4] it was 9.27 µM (active); in test [7] it was 5.22 µM (active); in test [8] it was 5.26 µM (active). Further, the Potency entry in test [3], in [5], in test [9] and in [10] was “inactive” in each case.

As to `C=CC(=O)Nc1ccc2ncnc(Nc3ccc(OCc4cccc(F)c4)c(Cl)c3)c2c1`, the Potency in test [1] was 0.465 µM (active); in test [6], 1.47 µM (active); in test [2] it was 16.5 µM (active); in test [4], 7.37 µM (active); in [8] it was 16.6 µM (active); in [9] it was 44.7 µM (active). Besides, in test [5], the Potency entry was “inactive”.

With `Cn1cnc(=N)c2[nH]cnc21`, the Potency entry in test [2], in test [4], in [8] and in test [5] was “inactive” each time.

With `O=C(NCc1ccccc1)[C@H](Cc1ccccc1)NC(=O)[C@@H]1O[C@@H]1C(=O)NCCc1ccc(O)cc1`, the Potency result in test [6], in test [2], in test [3], in test [4], in [7] and in [5] was “inactive” each time.

With `Cc1onc(-c2ccccc2)c1C(=O)N[C@@H]1C(=O)N2[C@@H](C(=O)O)C(C)(C)S[C@@H]12`, the Potency entry in [5] is “inactive”.

With `CC1(C)CC(O)CC(C)(C)N1[O]`, in test [5], the Potency result is “inactive”.

For the compound `Cc1ccc2nc(NCCN)c3ncc(C)n3c2c1`, the Potency entry in test [5] was “inactive”.

Turning to `c1cc(N[C@@H]2CCNC2)nc(-c2cnc3ccc(-c4cn[nH]c4)cn23)c1`, the Potency is 24.1 µM (active) in the test with Furin (Homo sapiens), 24.1 µM (active) in test [11] and 19.2 µM (active) in test [5]. Further, the Potency entry in [10] and in test [12] was “inactive” each time.

For `CCCc1nc(C(C)(C)O)c(C(=O)O)n1Cc1ccc(-c2ccccc2-c2nn[nH]n2)cc1`, the Potency result in test [5] was “inactive”.

For the compound `CC(=O)N[C@H]1[C@@H]([C@H](O)[C@H](O)CO)OC(C(=O)O)=C[C@@H]1N=C(N)N`, the Potency entry in [5] is “inactive”.

As for `O=C(NC1CC1)c1cccc(-c2ccc3c(NC(=O)C4CC4)n[nH]c3c2)c1`, the Potency entry in test [2] and in test [5] was “inactive” each time.

As to `O=C(CN1C(=O)C2(CCCC2)NC[C@H]1c1cc(F)cc(F)c1)Nc1ccc2c(c1)C[C@@]1(C2)C(=O)Nc2ncccc21`, in [5], the Potency result was “inactive”.

Take `COC1=C(OC)C(=O)C(CC=C(C)CCC=C(C)CCC=C(C)CCC=C(C)CCC=C(C)CCC=C(C)CCC=C(C)CCC=C(C)CCC=C(C)CCC=C(C)C)=C(C)C1=O`: the Potency result in test [5] is “inactive”.

For `CC(N[C@H]1CCCC[C@H]1NC(=O)c1ccc(Cl)cc1)c1cccc2ccccc12` (some centres not stated), the Potency in test [4] is 26.1 µM (active); in test [8], 9.35 µM (active). In test [5], the Potency entry was “inactive”.

For `O=c1[nH]c(=O)n([C@H]2C[C@@H](O)[C@@H](CO)O2)cc1F`, in test [5], the Potency entry is “inactive”.
